TDP1 cell noCPT = qHTS for Inhibitors of human tyrosyl-DNA phosphodiesterase 1 (TDP1): qHTS in cells in absence of CPT; DT40 Tdp1-/- hTDP1 cells, no CPT, ATP luminescence, 48 h; Potency, µM (highest dose often 46.2 µM), without a hit: at the highest dose activity change, negative = growth inhibition, most hits filed as inhibitors; actives 15% (n = 420,000); AID 686978, 2013; also: nearly all actives have a fitted effect of over 55% in size
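Growth kinetics read by CellTiter-Glo luminescence after ≥48 hr at 37 °C. Cells: DT40 Tdp1-/- stably carrying human TDP1, 400 per well, compound exposure in the absence of CPT (DMSO vehicle).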
RORgamma inh = qHTS for inhibitors of ROR gamma transcriptional activity. Drosophila S2 Gal4-RORgamma UAS-luciferase reporter, 20 h. Potency, µM (series often up to 53.6 µM), for inactives: at the top dose activity change, negative = inhibition, hits mostly inhibitors. AID 2551, 2010. Nuclear receptor ROR-gamma (Mus musculus), P51450. actives 5.4% (n = 310,000); also: nearly all actives have a fitted effect of over 60% in size
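Compounds are pin-transferred onto Drosophila Schneider cells expressing a copper-inducible Gal4–ROR gamma transactivation domain fusion. After 1 hr, copper sulfate is added to 700 uM final; luciferase is read 20 hr later.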
ALOX12 inh = Primary qHTS assay for inhibitors of human arachidonate 12S-lipoxygenase (ALOX12): Round 2; Polyunsaturated fatty acid lipoxygenase ALOX12 (Homo sapiens), P18054; purified 12hLO, xylenol orange hydroperoxide absorbance; Potency, µM (top dose mostly 108 µM), inactives show top-dose activity change, negative = inhibition, usual class: inhibitors; actives 1.1% (n = 580,000); AID 1671190, 2021
Target sequence (P18054 whole entry, looked up): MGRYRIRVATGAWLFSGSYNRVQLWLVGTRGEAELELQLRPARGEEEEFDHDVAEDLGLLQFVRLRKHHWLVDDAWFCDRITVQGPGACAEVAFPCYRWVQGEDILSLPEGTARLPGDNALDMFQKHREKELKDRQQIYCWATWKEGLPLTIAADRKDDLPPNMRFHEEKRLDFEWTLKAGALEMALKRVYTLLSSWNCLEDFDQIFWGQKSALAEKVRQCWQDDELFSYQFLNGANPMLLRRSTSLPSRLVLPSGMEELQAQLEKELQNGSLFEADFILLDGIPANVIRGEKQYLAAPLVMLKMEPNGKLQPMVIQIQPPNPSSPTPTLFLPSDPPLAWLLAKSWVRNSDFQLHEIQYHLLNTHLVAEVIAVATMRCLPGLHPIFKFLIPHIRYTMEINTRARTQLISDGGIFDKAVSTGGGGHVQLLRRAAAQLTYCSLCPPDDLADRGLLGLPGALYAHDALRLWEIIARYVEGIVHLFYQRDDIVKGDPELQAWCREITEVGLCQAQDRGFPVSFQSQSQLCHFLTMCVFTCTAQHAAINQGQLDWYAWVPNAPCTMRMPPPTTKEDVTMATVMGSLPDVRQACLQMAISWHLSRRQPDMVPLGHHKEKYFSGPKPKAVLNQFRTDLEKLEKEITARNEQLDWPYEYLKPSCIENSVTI
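Purified human 12hLO (150 nM final) in 25 mM Hepes, 0.01% Triton X-100, pH 7.0 was preincubated 15 min at room temperature with compound. Then 40 uM arachidonic acid was added, 30 min. Hydroperoxide was read by Fe-XO absorbance ratio 573/405 nm.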
ELG1 repair inh = qHTS screen for small molecules that inhibit ELG1-dependent DNA repair in human embryonic kidney (HEK293T) cells expressing luciferase-tagged ELG1; actives 2.3% (n = 330,000); Potency, µM (top dose mostly 46.1 µM), for the others: at the top dose activity change, negative = inhibition, most hits filed as inhibitors; HEK293T ELG1-luciferase reporter, luminescence, 16 h; DNA damage induced by 5-fluorouridine; AID 504467, 2011; also: nearly all actives have a fitted effect of over 55% in size
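Luminescence from the luciferase reporter, measured 30 min after ONE-Glo reagent at room temperature, was the read-out. Beforehand, 2,000 cells per well were exposed for 16 hr at 37 °C to 5-fluorouridine together with compound or vehicle.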
DT40 TDP1 CPT = qHTS for Inhibitors of human tyrosyl-DNA phosphodiesterase 1 (TDP1): qHTS in cells in presence of CPT | Potency, µM (doses to about 46.2 µM), without a hit: at the top dose activity change, negative = growth inhibition, most hits filed as inhibitors | chicken DT40 Tdp1-/-;hTDP1 cells + 20 nM CPT, ATP luminescence, 48 h | AID 686979, 2013 | actives 12% (n = 420,000); also: nearly all actives have a fitted effect of over 55% in size
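Chicken DT40 Tdp1-/- cells stably complemented with human TDP1 were seeded at 400 cells/well in medium containing 20 nM camptothecin, exposed to pin-transferred compounds, and grown at 37 °C for at least 48 hr. Viability was read as ATP luminescence.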
VP16 counter = VP16 counterscreen qHTS for inhibitors of ROR gamma transcriptional activity | Drosophila S2 Gal4-VP16 UAS-luciferase, luminescence, 20 h | Potency, µM (top dose mostly 53.6 µM), without a hit: at the top dose activity, negative = inhibition, hits mostly inhibitors | actives 3.5% (n = 310,000) | AID 2546, 2010;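 also: Gal4-VP16 expression switched on by copper sulfate through the metallothionein promoter; nearly all actives have a fitted effect of over 50% in size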
* hit, by the source's call. A selection: hits, their analogues and other compounds. The true share with any hit is near 15%. Calls follow the shape of the dose curve; as a rule, active = well fitted curve in the direction sought with a large enough effect; inconclusive = small, poorly fitted or top-dose-only effect, or another doubt; inactive = no such curve, though single readings can be large; an effect the other way counts as inactive or inconclusive. % is scaled to controls: 0 for no effect and ±100 for the full control effect; potency is read from the fitted curve at half-maximal effect.

Screening O=C(N/N=C/c1cc(Cl)cc([N+](=O)[O-])c1O)NC12CC3CC(CC(C3)C1)C2 returned TDP1 cell noCPT inconclusive, RORgamma inh 3.98µM*, ALOX12 inh inconclusive, ELG1 repair inh -27.6%, DT40 TDP1 CPT inconclusive and VP16 counter inconclusive.
`Cc1ccccc1/C=N/n1c(-c2ccccn2)n[nH]c1=S` gave TDP1 cell noCPT -3.1%, RORgamma inh inconclusive, ALOX12 inh -9.1%, ELG1 repair inh 4.5%, DT40 TDP1 CPT 15.0% and VP16 counter -18.3%.
For O=C(c1ccc([N+](=O)[O-])cc1)N1CCSC1c1ccc(Cl)cc1 (configuration not stated) the results were TDP1 cell noCPT -22.3%, RORgamma inh 13.1%, ALOX12 inh -8.6%, ELG1 repair inh 0.2%, DT40 TDP1 CPT 0.0% and VP16 counter -8.2%.
`Cc1c(Cl)cccc1NC(=S)NCCc1ccc(S(N)(=O)=O)cc1` gave TDP1 cell noCPT -17.1%, RORgamma inh 7.6%, ALOX12 inh -23.9%, ELG1 repair inh -15.0%, DT40 TDP1 CPT -7.4% and VP16 counter 10.9%.
Cc1cc(C(=O)N2CCC3(CC2)N=C(CC(C)C)NC3=O)c(C)o1 was read as ALOX12 inh 1.8%.
Screening Cc1ccc(C(=O)NC(=S)NCc2ccco2)cc1 returned TDP1 cell noCPT inconclusive, RORgamma inh 10µM*, ALOX12 inh inconclusive, ELG1 repair inh inconclusive, DT40 TDP1 CPT -23.5% and VP16 counter inconclusive.
CCN1C(=O)[C@@H]2[C@@H](c3ccc(-c4ccc(C(C)=O)cc4)cc3)N3CCCC[C@@]3(C(=O)OC)[C@@H]2C1=O was read as TDP1 cell noCPT 18.4µM*, ALOX12 inh 6.1%, ELG1 repair inh inconclusive and DT40 TDP1 CPT 16.4µM*.
CCN1CCN(c2ccc(S(=O)(=O)N3CCCCC3)cc2NC(=O)c2sccc2C)CC1 was read as TDP1 cell noCPT 23.1µM*, ALOX12 inh inconclusive, ELG1 repair inh -1.1% and DT40 TDP1 CPT inconclusive.
Screening CCSc1nc(-c2cccs2)nc2ccccc12 returned TDP1 cell noCPT 18.4µM*, RORgamma inh 11.8%, ALOX12 inh -1.5%, ELG1 repair inh -14.8%, DT40 TDP1 CPT 14.6µM* and VP16 counter 10.2%.
O=C1CCC[C@@H]2C[C@@]3(C[C@@H]4CCN1[C@H]24)Nc1ccccc1NC3=NC1CCCCC1 was read as TDP1 cell noCPT -24.7% and DT40 TDP1 CPT -25.6%.
For O=C(O)c1cnn(-c2ccccc2)c1-n1cccc1 the results were TDP1 cell noCPT -21.3%, RORgamma inh -57.9%, ALOX12 inh 13.3%, ELG1 repair inh -0.8%, DT40 TDP1 CPT -27.8% and VP16 counter 11.4%.
For CC1CCCCN1C(=O)c1ccc(S(=O)(=O)N2CCCCC2C)cc1 (configuration not stated) the results were TDP1 cell noCPT inconclusive, RORgamma inh 24.8%, ALOX12 inh -14.4%, ELG1 repair inh -12.6%, DT40 TDP1 CPT -25.1% and VP16 counter -3.7%.
Screening Cc1ccccc1C(=O)Nc1ccccn1 returned TDP1 cell noCPT -16.9%, RORgamma inh 3.4%, ALOX12 inh 29.7%, DT40 TDP1 CPT -1.4% and VP16 counter 15.6%.
COCCCNC(=O)c1cc(-c2ccccc2)nc2ccc(C)cc12 was read as ALOX12 inh -9.9%.
Screening CN(C)c1ccc(-c2nccc(NCc3cccs3)n2)cc1 returned TDP1 cell noCPT 23.1µM*, RORgamma inh -42.4%, ALOX12 inh inconclusive, DT40 TDP1 CPT 20.6µM* and VP16 counter -35.7%.

Screening results from PubChem BioAssay.
